Compounds without any hit were thinned out: in the full panel of roughly 79,000, 15% have a hit. Active and inactive are the calls of the source. Rule as the data show it: active = growth inhibition above about 70%; inactive = the rest.
Experiment: NCI Yeast Anticancer Drug Screen. Data for the mec2-1 strain (AID 157)
Details: S. cerevisiae mec2-1 strain, at 50.0 µM, active compounds read high
How it was run: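 Strain: mec2-1 (DNA repair/cell cycle alteration). Compound exposure, then growth measured; inhibition expressed relative to vehicle.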

Structure (SMILES)	growth inhibition
O=C(COC(=O)c1cccc([N+](=O)[O-])c1)c1ccc(Br)cc1	20.3% (inactive)
Cc1ccc(NS(=O)(=O)c2ccc(F)cc2)c(C)c1	19.1% (inactive)
CCOC(=O)N(C)C	12.8% (inactive)
CCCCN1C(=O)CC2[C@@H]3CCc4cc(OC)ccc4C3CC[C@]2(C)C1=O (stereo not given in full)	11.6% (inactive)
COc1cc2cc(-c3ccc(Cl)c(Cl)c3)[n+](C)cc2cc1OC	20.1% (inactive)
Fc1ccc(-c2ccc(F)cc2)cc1	-15.4% (inactive)
CC(=O)Nc1ccc(S(=O)(=O)N/N=C/c2ccc3c(c2)OCO3)cc1	-20.2% (inactive)
Cc1ccc(/C=C2\N=C(N3CCCC(CO)C3)NC2=O)cc1 (stereo not given)	-1.55% (inactive)
O=[N+]([O-])c1ncc(N(CCO)CCO)s1	-22.6% (inactive)
Cc1ccc(C)c(NC(=O)C(=O)C2C(=O)C3=C(CC2(C)C)Nc2ccccc2S3)c1 (stereo not given)	-20.2% (inactive)
N[C@@H]1CCCC[C@H]1O	-5.5% (inactive)
CN(C)NC(=O)/C=C\C(=O)O	-17.4% (inactive)
CC(C)(N)CNc1ccccc1	-4.95% (inactive)
CN1c2ccccc2C(=O)NC12CCN(Cc1ccccc1)CC2	-16.3% (inactive)
CC1CCN(C(=S)[S-])CC1.CC1CCN(C(=S)[S-])CC1.[Zn]	9.05% (inactive)
CN(C)Cc1onc(-c2c(Cl)cccc2Cl)c1C(=O)O	8.2% (inactive)
CC(=O)OC1=C(OC(C)=O)N(S(=O)(=O)c2ccc(C)cc2)CCc2ccccc21	20.4% (inactive)
O=C(Sc1ccccc1)C1OC1c1ccccc1 (stereo not given)	28.6% (inactive)
CCOC(=O)N1C2C=C(C)C(ON2C(=O)c2ccccc2)C2C(C)C(=O)N21 (stereo not given)	-10.7% (inactive)
CCOP(=O)(OCC)OC1CC(n2cc(C)c(=O)n(C)c2=O)OC1CO[Si](C)(C)C(C)(C)C (stereo not given)	1.5% (inactive)

Structure (SMILES)	growth inhibition
c1ccc(Sc2nc(Sc3ccccc3)nc(Sc3ccccc3)n2)cc1	-16.4% (inactive)
O=C(O)c1csc(C(=O)O)c1	-1.1% (inactive)
Nc1ncc(Cl)cn1	-21.4% (inactive)
COc1ccc(N)cc1CO	-9.85% (inactive)
O=C(N/N=C/c1c(O)ccc2ccccc12)c1ccccc1	11.3% (inactive)
CCn1c(=O)c(Cl)c2n(C)c3ccccc3n2c1=O	-7.7% (inactive)
O=C(NC(=O)c1cccc(Cl)c1)Nc1ccccc1	-15.1% (inactive)
NN(c1ccccc1)c1ccccc1	6.45% (inactive)
C[N+](C)(C)CC(=O)N/N=C(/Cc1nc2ccc([N+](=O)[O-])cc2[nH]c1=O)C(=O)Nc1cc(C(F)(F)F)ccc1Cl	3.7% (inactive)
CCOC(=O)C(=O)Cc1cnccn1	-12.7% (inactive)
CCOC(Nc1ccc(Cl)cc1Cl)C(=O)c1ccccc1 (stereo not given)	6.05% (inactive)
O=C1C(Cl)=C(Cl)C(=O)N1c1ccccc1Cl	23.6% (inactive)
Cc1cccc(C)c1NC(=O)CCC(=O)NC(N)=NC#N	-23.8% (inactive)
NC(=O)CC(NC(=O)C(F)(F)F)C(=O)O (stereo not given)	-22.9% (inactive)
CCN(CC)CCCNc1ccc([N+](=O)[O-])c2nc3ccccc3c(N)c12	-0.2% (inactive)
CC(N)(CCSCP(=O)(O)O)C(=O)O (stereo not given)	-7.4% (inactive)
CCOC(=O)Nc1cc2c(c(N)n1)N=C(c1ccc(OC)cc1)CN2	-6.75% (inactive)
CC(C)Oc1c(N(C)CCO)c2cc(Cl)ccc2oc1=O	12.4% (inactive)
OC/C(I)=C(I)\C(I)=C(\I)CO	99.3% (active)
C=C(C)COB(OCC(=C)C)OCC(=C)C	-25.4% (inactive)

Experiment: NCI Yeast Anticancer Drug Screen. Data for the sgs1 mgt1 strain (AID 161);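 also: 0% = growth of cultures given vehicle only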
Details: S. cerevisiae sgs1 mgt1 strain, at 50.0 µM, active compounds read high
How it was run: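 Genetically altered yeast, compound exposure, growth inhibition relative to vehicle.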

Structure (SMILES)	growth inhibition
O=C(COC(=O)c1cccc([N+](=O)[O-])c1)c1ccc(Br)cc1	1.55% (inactive)
Cc1ccc(NS(=O)(=O)c2ccc(F)cc2)c(C)c1	-2% (inactive)
CCOC(=O)N(C)C	3.65% (inactive)
CCCCN1C(=O)CC2[C@@H]3CCc4cc(OC)ccc4C3CC[C@]2(C)C1=O (stereo not given in full)	16.1% (inactive)
COc1cc2cc(-c3ccc(Cl)c(Cl)c3)[n+](C)cc2cc1OC	35.3% (inactive)
Fc1ccc(-c2ccc(F)cc2)cc1	-12.1% (inactive)
CC(=O)Nc1ccc(S(=O)(=O)N/N=C/c2ccc3c(c2)OCO3)cc1	2.55% (inactive)
Cc1ccc(/C=C2\N=C(N3CCCC(CO)C3)NC2=O)cc1 (stereo not given)	-18.3% (inactive)
O=[N+]([O-])c1ncc(N(CCO)CCO)s1	17.6% (inactive)
Cc1ccc(C)c(NC(=O)C(=O)C2C(=O)C3=C(CC2(C)C)Nc2ccccc2S3)c1 (stereo not given)	-14.1% (inactive)
N[C@@H]1CCCC[C@H]1O	-8.7% (inactive)
CN(C)NC(=O)/C=C\C(=O)O	-9.8% (inactive)
CC(C)(N)CNc1ccccc1	-9.85% (inactive)
CN1c2ccccc2C(=O)NC12CCN(Cc1ccccc1)CC2	-12.8% (inactive)
CC1CCN(C(=S)[S-])CC1.CC1CCN(C(=S)[S-])CC1.[Zn]	54.2% (inactive)
CN(C)Cc1onc(-c2c(Cl)cccc2Cl)c1C(=O)O	-9.95% (inactive)
CC(=O)OC1=C(OC(C)=O)N(S(=O)(=O)c2ccc(C)cc2)CCc2ccccc21	36.6% (inactive)
O=C(Sc1ccccc1)C1OC1c1ccccc1 (stereo not given)	22.6% (inactive)
CCOC(=O)N1C2C=C(C)C(ON2C(=O)c2ccccc2)C2C(C)C(=O)N21 (stereo not given)	-5.8% (inactive)
CCOP(=O)(OCC)OC1CC(n2cc(C)c(=O)n(C)c2=O)OC1CO[Si](C)(C)C(C)(C)C (stereo not given)	25.9% (inactive)

Structure (SMILES)	growth inhibition
c1ccc(Sc2nc(Sc3ccccc3)nc(Sc3ccccc3)n2)cc1	-15.2% (inactive)
O=C(O)c1csc(C(=O)O)c1	9.05% (inactive)
Nc1ncc(Cl)cn1	8% (inactive)
COc1ccc(N)cc1CO	-15.3% (inactive)
O=C(N/N=C/c1c(O)ccc2ccccc12)c1ccccc1	42.1% (inactive)
CCn1c(=O)c(Cl)c2n(C)c3ccccc3n2c1=O	-2.85% (inactive)
O=C(NC(=O)c1cccc(Cl)c1)Nc1ccccc1	-19.6% (inactive)
NN(c1ccccc1)c1ccccc1	35.5% (inactive)
C[N+](C)(C)CC(=O)N/N=C(/Cc1nc2ccc([N+](=O)[O-])cc2[nH]c1=O)C(=O)Nc1cc(C(F)(F)F)ccc1Cl	3.35% (inactive)
CCOC(=O)C(=O)Cc1cnccn1	-11.8% (inactive)
CCOC(Nc1ccc(Cl)cc1Cl)C(=O)c1ccccc1 (stereo not given)	-2.8% (inactive)
O=C1C(Cl)=C(Cl)C(=O)N1c1ccccc1Cl	36.5% (inactive)
Cc1cccc(C)c1NC(=O)CCC(=O)NC(N)=NC#N	-25.7% (inactive)
NC(=O)CC(NC(=O)C(F)(F)F)C(=O)O (stereo not given)	-13.4% (inactive)
CCN(CC)CCCNc1ccc([N+](=O)[O-])c2nc3ccccc3c(N)c12	15.8% (inactive)
CC(N)(CCSCP(=O)(O)O)C(=O)O (stereo not given)	-19.5% (inactive)
CCOC(=O)Nc1cc2c(c(N)n1)N=C(c1ccc(OC)cc1)CN2	24.5% (inactive)
CC(C)Oc1c(N(C)CCO)c2cc(Cl)ccc2oc1=O	3.45% (inactive)
OC/C(I)=C(I)\C(I)=C(\I)CO	99.5% (active)
C=C(C)COB(OCC(=C)C)OCC(=C)C	-2.25% (inactive)

From PubChem BioAssay (NCI)
